In the supplement of paper PMC10849652:
Of roughly 7,900 targets only a part is listed; those with a hit were picked by preference. About 0.6% of all pairs of compound and target were hits.

compound: CN1CC[C@H](c2c(O)cc(O)c3c(=O)cc(-c4ccccc4Cl)oc23)[C@H](O)C1 [alvocidib]; test: log2 fold change, soluble protein after heating vs DMSO (PISA); higher = thermal stabilisation; K562 cells, 10 uM, 30 min; active = over 0.2 and 3.5 SD of the protein, either way, in both replicates (recomputed)
How it was run: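 K562 cells at 2×10^6 cells/mL were treated with 10 μM compound for 30 min. Aliquots were heated for 3 min across 48°C-58°C, pooled, and extracted in PBS with 0.5% NP-40 at 4°C; soluble protein was the supernatant after 21,000xg for 90 min. Soluble protein was quantified by TMTpro 16plex LC-MS/MS with channel sums equalised, and reported as log2 fold change in thermal stability against DMSO controls, with values from duplicates.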

Sequence of UniProt P45984 (P45984 whole entry, looked up): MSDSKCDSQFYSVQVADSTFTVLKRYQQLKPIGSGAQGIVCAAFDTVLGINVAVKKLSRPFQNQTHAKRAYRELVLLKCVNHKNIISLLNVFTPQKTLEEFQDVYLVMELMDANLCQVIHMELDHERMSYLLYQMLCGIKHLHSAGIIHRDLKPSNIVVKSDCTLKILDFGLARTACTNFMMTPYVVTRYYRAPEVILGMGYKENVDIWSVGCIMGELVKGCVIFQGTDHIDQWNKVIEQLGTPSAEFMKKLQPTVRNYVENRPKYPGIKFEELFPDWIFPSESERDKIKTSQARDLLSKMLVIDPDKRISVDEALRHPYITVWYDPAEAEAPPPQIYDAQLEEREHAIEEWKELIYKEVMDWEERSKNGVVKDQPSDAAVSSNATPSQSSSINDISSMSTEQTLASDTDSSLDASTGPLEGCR
Sequence of UniProt Q96GA3 (Q96GA3 whole entry, looked up): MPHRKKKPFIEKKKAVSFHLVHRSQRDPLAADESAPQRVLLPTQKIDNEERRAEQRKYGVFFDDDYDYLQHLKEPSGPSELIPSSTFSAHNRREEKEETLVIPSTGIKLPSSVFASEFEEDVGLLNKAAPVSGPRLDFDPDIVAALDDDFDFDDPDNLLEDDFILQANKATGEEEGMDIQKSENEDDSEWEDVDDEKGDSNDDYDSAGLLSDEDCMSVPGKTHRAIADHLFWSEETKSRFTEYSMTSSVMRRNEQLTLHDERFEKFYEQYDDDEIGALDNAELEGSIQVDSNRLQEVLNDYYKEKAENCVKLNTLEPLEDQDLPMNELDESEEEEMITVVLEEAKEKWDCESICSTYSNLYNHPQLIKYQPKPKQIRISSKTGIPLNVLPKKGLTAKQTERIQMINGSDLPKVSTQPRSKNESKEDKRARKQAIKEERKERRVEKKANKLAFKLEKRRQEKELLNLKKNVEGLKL
Sequence of UniProt Q8NC54 (Q8NC54 whole entry, looked up): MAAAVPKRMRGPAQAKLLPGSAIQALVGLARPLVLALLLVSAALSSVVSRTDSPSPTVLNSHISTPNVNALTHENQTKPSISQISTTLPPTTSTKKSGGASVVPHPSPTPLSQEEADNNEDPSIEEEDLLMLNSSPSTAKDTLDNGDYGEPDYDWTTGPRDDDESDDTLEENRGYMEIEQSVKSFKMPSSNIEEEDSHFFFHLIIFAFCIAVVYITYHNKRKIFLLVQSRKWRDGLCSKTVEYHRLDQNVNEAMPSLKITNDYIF
Sequence of UniProt Q4G0J3 (Q4G0J3 whole entry, looked up): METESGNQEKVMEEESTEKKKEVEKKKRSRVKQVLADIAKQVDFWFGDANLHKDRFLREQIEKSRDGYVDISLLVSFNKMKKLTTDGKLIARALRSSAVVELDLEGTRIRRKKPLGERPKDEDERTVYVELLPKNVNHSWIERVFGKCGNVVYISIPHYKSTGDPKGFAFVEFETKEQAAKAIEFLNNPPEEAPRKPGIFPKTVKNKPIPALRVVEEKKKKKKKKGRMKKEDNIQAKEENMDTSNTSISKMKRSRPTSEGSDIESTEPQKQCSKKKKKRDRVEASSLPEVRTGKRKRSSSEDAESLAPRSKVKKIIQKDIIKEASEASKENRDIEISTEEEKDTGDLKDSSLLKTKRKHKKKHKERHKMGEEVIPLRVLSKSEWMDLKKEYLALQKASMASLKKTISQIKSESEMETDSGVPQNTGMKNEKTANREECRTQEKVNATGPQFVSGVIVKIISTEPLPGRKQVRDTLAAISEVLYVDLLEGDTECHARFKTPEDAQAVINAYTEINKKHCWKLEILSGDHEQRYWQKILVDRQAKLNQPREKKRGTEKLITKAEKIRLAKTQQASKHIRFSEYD
Sequence of UniProt Q9H6V9 (Q9H6V9 whole entry, looked up): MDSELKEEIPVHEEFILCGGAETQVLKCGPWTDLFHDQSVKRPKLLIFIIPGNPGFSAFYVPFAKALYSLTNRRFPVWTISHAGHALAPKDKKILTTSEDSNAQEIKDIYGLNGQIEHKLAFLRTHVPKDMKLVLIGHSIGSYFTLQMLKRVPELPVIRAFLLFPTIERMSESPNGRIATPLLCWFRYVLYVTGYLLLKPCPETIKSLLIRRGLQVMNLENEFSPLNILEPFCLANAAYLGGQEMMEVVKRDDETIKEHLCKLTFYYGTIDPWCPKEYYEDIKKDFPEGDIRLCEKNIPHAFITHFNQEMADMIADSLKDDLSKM
Sequence of UniProt O95140 (O95140 whole entry, looked up): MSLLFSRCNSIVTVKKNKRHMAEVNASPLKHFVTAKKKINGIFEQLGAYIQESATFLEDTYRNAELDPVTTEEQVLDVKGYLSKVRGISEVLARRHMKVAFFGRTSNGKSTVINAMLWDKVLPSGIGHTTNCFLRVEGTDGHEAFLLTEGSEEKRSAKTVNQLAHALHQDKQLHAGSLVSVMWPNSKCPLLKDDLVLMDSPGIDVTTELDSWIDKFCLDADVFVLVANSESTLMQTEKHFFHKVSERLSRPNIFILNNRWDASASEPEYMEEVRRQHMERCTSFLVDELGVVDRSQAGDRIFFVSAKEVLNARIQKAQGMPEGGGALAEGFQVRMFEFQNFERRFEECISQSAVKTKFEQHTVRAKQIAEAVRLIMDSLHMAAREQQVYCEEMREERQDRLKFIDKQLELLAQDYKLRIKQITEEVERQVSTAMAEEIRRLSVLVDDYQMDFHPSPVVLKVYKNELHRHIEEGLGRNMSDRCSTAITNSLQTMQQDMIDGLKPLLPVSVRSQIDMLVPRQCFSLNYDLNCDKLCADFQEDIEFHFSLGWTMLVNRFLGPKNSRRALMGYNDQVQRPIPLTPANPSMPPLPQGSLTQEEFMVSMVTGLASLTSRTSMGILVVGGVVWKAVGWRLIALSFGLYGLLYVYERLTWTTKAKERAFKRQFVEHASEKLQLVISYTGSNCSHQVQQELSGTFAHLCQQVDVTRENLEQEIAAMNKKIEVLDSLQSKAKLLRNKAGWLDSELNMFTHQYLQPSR
Sequence of UniProt Q6N075 (Q6N075 whole entry, looked up): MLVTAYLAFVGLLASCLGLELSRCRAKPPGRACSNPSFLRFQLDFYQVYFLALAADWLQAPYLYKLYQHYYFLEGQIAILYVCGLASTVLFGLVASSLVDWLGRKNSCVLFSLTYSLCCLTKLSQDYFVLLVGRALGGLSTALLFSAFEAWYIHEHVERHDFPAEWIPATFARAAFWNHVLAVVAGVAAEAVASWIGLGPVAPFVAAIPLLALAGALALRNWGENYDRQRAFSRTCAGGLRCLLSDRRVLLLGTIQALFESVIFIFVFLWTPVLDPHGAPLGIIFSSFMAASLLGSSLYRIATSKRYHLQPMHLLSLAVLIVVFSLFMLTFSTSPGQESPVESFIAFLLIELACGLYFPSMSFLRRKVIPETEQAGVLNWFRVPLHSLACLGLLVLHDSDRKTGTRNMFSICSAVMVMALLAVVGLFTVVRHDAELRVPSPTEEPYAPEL
Sequence of UniProt Q14624 (Q14624 whole entry, looked up): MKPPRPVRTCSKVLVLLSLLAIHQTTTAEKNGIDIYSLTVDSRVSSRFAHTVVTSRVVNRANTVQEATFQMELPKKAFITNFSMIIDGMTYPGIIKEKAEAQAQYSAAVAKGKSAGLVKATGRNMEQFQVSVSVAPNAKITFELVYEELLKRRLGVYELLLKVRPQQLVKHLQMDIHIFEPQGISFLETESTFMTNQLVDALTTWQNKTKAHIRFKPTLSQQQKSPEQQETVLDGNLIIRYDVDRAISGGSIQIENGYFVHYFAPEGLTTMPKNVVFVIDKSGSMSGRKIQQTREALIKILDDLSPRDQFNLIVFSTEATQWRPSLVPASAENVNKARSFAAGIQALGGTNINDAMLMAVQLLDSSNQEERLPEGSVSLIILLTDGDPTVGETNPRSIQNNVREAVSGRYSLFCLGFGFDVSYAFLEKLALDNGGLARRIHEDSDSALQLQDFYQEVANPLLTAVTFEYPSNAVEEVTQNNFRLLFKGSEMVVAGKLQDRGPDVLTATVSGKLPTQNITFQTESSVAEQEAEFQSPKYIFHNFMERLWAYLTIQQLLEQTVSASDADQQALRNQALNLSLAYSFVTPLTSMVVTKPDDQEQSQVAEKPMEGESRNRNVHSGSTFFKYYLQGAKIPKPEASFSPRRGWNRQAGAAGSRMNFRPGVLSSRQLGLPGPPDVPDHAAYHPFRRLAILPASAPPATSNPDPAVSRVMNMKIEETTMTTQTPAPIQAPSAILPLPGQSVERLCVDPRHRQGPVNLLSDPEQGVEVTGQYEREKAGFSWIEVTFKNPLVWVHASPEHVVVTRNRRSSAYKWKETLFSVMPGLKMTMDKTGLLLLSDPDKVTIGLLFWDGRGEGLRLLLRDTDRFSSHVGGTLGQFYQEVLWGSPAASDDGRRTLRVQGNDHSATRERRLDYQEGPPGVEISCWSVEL
Sequence of UniProt Q03252 (Q03252 whole entry, looked up): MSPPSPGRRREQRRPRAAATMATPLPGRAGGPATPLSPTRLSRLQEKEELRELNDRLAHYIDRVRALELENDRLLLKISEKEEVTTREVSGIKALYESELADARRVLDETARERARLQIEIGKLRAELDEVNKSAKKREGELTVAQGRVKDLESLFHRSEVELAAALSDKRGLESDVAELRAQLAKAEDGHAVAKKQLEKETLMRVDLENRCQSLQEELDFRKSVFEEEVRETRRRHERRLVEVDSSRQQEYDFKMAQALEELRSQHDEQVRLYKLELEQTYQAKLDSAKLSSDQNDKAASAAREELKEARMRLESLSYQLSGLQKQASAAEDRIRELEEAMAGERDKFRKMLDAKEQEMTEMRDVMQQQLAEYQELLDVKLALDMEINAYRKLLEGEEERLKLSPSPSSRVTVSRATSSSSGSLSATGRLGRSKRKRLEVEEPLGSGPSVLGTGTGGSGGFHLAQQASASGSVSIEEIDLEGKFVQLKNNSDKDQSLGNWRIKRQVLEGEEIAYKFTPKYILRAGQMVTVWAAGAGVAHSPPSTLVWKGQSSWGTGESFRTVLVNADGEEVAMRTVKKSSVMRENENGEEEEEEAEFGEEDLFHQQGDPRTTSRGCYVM
Sequence of UniProt Q96A72 (Q96A72 whole entry, looked up): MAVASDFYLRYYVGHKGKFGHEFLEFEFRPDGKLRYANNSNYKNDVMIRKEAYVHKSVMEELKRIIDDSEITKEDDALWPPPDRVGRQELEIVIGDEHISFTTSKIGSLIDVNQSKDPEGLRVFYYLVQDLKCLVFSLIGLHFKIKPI

Target | log2 fold change
LARP7 isoform 3 (UniProt Q4G0J3) | -0.234 (active)
LDAH isoform 2 (UniProt Q9H6V9) | -0.139 (inactive)
MFN2 (UniProt O95140) | -0.012 (inactive)
MAGOHB (UniProt Q96A72) | 0.03 (inactive)
LMNB2 (UniProt Q03252) | -0.02 (inactive)
LTV1 (UniProt Q96GA3) | 0.151 (inactive)
KLHL18 (UniProt O94889) | -0.084 (inactive)
MFSD5 isoform 2 (UniProt Q6N075) | 0.029 (inactive)
MEAK7 (UniProt Q6P9B6) | -0.056 (inactive)
MCCC2 (UniProt Q9HCC0) | 0 (inactive)
ITIH4 (UniProt Q14624) | 0.005 (inactive)
KNTC1 (UniProt P50748) | 0.013 (inactive)
MFGE8 (UniProt Q08431) | 0.034 (inactive)
KCT2 (UniProt Q8NC54) | -0.095 (inactive)
MAPK9 (UniProt P45984) | 0.002 (inactive)
LSS (UniProt P48449) | -0.066 (inactive)
